Reference: PubChem BioAssay
Inconclusive results are not listed. For some assays here: Entries with a potency or affinity are not part of this list. The source made the active and inactive calls.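 Rule for the calls, unless noted: active = response below a set limit, under 55% cells CD8-positive and vesicle-bound, and CD8 cells' 90th-percentile brightness under 279; inactive = the rest.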

Tests used:
[1] = target: Cell division control protein 42 homolog (Homo sapiens) (UniProt P60953); experiment: inhibition of fluorescent GTP binding to constitutively active Cdc42 – biochemical, multiplex bead flow cytometry, Bodipy-FL-GTP, dose response (AID 1333;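 active = fitted half-maximal concentration within the tested dose range, moderate curve steepness, a statistically real signal drop, and little compound fluorescence or tag-binding interference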)
[2] = target: Cell division control protein 42 homolog (Homo sapiens) (UniProt P60953); experiment: inhibition of fluorescent GTP binding to wildtype Cdc42 – biochemical, multiplex bead flow cytometry, Bodipy-FL-GTP, dose response (AID 1334;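 active = fitted half-maximal concentration within the tested range, moderate curve steepness, significant signal drop, and little compound fluorescence or bead-linkage interference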); details: bead-based flow cytometry, Bodipy-FL-GTP binding to GST-Cdc42; at 100 µM (top of the series) unless noted
[3] = target: GTPase HRas (Homo sapiens) (UniProt P01112); experiment: Ras wt fluorescent GTP loading blockade – biochemical, wildtype, multiplex bead flow cytometry, dose response (AID 1335;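 active = fitted half-maximal concentration within 10 nM to 100 µM, steepness 0.5 to 2, significant signal drop, low assay interference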); details: bead-based flow cytometry, Bodipy-GTP binding to GST-Ras; at 100 µM (top of the series) unless noted
[4] = system: Ras-related protein Rab-7a (dog), GTP binding; experiment: blockers of fluorescent GTP binding to Rab7 – biochemical, wildtype, multiplex bead flow cytometry, dose response (AID 1336; call rule not given here)
[5] = target: Ras-related C3 botulinum toxin substrate 1 (Homo sapiens) (UniProt P63000); experiment: inhibition of wildtype Rac1 nucleotide loading – biochemical, multiplex bead flow cytometry, dose response (AID 1340;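 active = dose curve with midpoint inside tested range, moderate steepness, plateau gap beyond fit error, low compound glow and bead-link interference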); details: GST-Rac1 beads, Bodipy-FL-GTP binding; at 100 µM (top of the series) unless noted
[6] = target: GTPase HRas (Homo sapiens) (UniProt P01112); experiment: blockade of GTP loading onto mutant Ras – biochemical, activated mutant, multiplex bead flow cytometry, dose response (AID 1341;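 active = dose-response curve with midpoint inside the tested range, moderate steepness, significant amplitude and little compound fluorescence or bead-attachment interference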;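 note: GST-tagged constitutively activated Ras mutant immobilized on beads and multiplexed with other GTPases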)
[7] = rapamycin-like changes in RPL19A-GFP expression – cell-based, S. cerevisiae, multiplex flow cytometry, primary screen (AID 1862; in the data active = percent of DMSO control GFP below about 86%;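 note: lower values mimic rapamycin by blocking the RPL19A rise seen in DMSO cells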); details: S. cerevisiae RPL19A-GFP strain, flow cytometry fluorescence, 3 h; at 10 µM; stronger effect = lower value
[8] = TOR pathway GLN3 branch reporter MEP2-GFP changes – S. cerevisiae, multiplex flow cytometry, primary screen (AID 1867;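 active = GFP response, as percent of the DMSO control, above the screen-wide mean plus 3 SD, about 139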;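 note: median GFP channel fluorescence of barcode-gated MEP2-GFP cells measured by flow cytometry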); details: S. cerevisiae MEP2-GFP strain, 3 h, at 10 µM, stronger effect = higher value, 100% means same as DMSO wells
[9] = TOR pathway RTG branch CIT2 reporter changes – S. cerevisiae, GFP fusion, multiplex flow cytometry, primary screen (AID 1870;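 active = percent response above a set limit, the screen-wide mean plus 3 SD, cut at about 130% in these data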;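 note: barcoded CIT2-GFP strain pooled with four other GFP strains with rapamycin as positive control; median GFP fluorescence per well over plate mean of DMSO wells so 100% = DMSO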); details: S. cerevisiae CIT2-GFP expression, 3 h, at 10 µM, stronger effect = higher value
[10] = TOR pathway LAP4-GFP level changes – S. cerevisiae, multiplex flow cytometry, primary screen (AID 1873;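 active = GFP signal, as percent of the solvent control, above the screen mean plus 3 SD, about 149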); details: S. cerevisiae LAP4-GFP expression, 3 h, at 10 µM, stronger effect = higher value
[11] = yeast AGP1-GFP level changes, GLN3 branch – cell-based, multiplex flow cytometry, S. cerevisiae, primary screen (AID 1887;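 active = GFP signal above the screen-wide mean plus 3 SD, that is over about 124.5% of the solvent control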;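 note: AGP1-GFP fusion strain of S. cerevisiae within a five-strain barcoded multiplex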); details: 3 h, at 10 µM, stronger effect = higher value
[12] = reduced mouse 2C T cell binding to pMHC/ICAM-1 vesicles – MLPCN validation set, flow cytometry, LFA-1/ICAM-1 modulator project, pilot screen (AID 2523); details: 2C mouse CD8+ T cells, at 7 µM, stronger effect = lower value; double positive events: measured here: CD8+/vesicle+ event percentage;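 for vesicle binding response: mean PE anti-B7-1 fluorescence of CD8+ cells relative to row control; 100% = QL9-loaded vesicles with DMSO vehicle in the same plate row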
[13] = target: Integrin beta-1 (Homo sapiens) + Integrin alpha-4 (Homo sapiens) (UniProt P13612+P05556); experiment: alpha4beta1 integrin LIBS antibody binding reduction – U937 cells, HUTS-21 mAb, flow cytometry, validation set, VLA-4 allosteric modulator project, pilot screen (AID 2674;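 active = inhibition above 50%, about 3 SD of the validation set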;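 note: antibody binding induced by the VLA-4 ligand LDV present at three times its Kd; 0% = LDV ligand with antibody and no compound and 100% = antibody without LDV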); details: HUTS-21 LIBS mAb binding, at 6.7 µM, stronger effect = higher value, binding induced by LDV ligand
[14] = calorie-restriction mimetic ROS inhibitors, yeast – validation compound set, pilot screen (AID 2706;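 active = superoxide response below 65% of plate, a cut near 3 SD across the whole screen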;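 note: yeast exposed to compound for one week at 30 degrees C before staining; 100% = mean of all compound wells on the same plate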); details: S. cerevisiae aging, superoxide DHE fluorescence; at 10 µM; stronger effect = lower value
[15] = target: Beta-adrenergic receptor kinase 1 (Homo sapiens) (UniProt P25098); experiment: GRK2 binders displacing RNA aptamer, biochemical, validation, human GRK2, bead flow cytometry (AID 488806;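 active = aptamer binding inhibition above 30%, about 3 SD of noise from non-fluorescent compounds; inactive = inhibition at or below 30%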); details: bead-bound GRK2, FAM-aptamer displacement, at 10 µM, stronger effect = higher value
[16] = target: Beta-2 adrenergic receptor (Homo sapiens) (UniProt P07550); experiment: agonist-induced loss of surface beta2AR – cell-based, FAP fluorogen, flow cytometry, validation set, pilot screen (AID 504459;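 active = percent response above 42, roughly 3 SD of non-fluorescent test compounds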;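 note: agonist-driven loss of surface beta2AR via internalization measured by FAP dye flow cytometry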); details: Am2.2-beta2AR cells, at 10 µM, stronger effect = higher value
[17] = target: AP-2 complex subunit beta (Homo sapiens) (UniProt P63010); experiment: beta-arrestin/AP2 interaction blockers – biochemical, validation set, GST-AP2 beads, flow cytometry, pilot screen (AID 504541;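 active = inhibition above 54%, about 3 SD of non-fluorescent compounds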;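 note: AP2 carries R879A mutation and is captured from E. coli lysate; bead-bound FITC arrestin peptide fluorescence measuring arrestin peptide binding to AP2; 0% = DMSO wells and 100% = excess unlabeled arrestin peptide control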); details: FITC arrestin peptide, at 10 µM, stronger effect = higher value, AP2 beta2 appendage fragment, R879A mutant
[18] = cytosolic pH regulators acting via V-ATPase – S. cerevisiae, pHLuorin, HTS validation (AID 504600; in the data active = response above about 15%;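 note: plate controls were DMSO for no effect and reference compound for full effect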); details: V-ATPase proton transport, at 10 µM, stronger effect = higher value
[19] = system: anti-desmoglein-3 scFv antibody binding to human DSG3; experiment: blockers of pathogenic pemphigus antibody–desmoglein-3 binding – biochemical, validation compound set, bead-based, flow cytometry, pilot screen (AID 588368;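 active = binding below the plate cutoff, the plate median minus 3 SD, with a reading above zero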;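 note: signal is the median channel fluorescence of bead-bound GFP antibody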); details: Protein G beads, DSG3-Fc, scFv-GFP binding, at 10 µM, stronger effect = lower value
[20] = Nile Red efflux blockade in pump-expressing yeast – validation compound set, multiplex, phenotypic, pilot screen (AID 588506;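 active = efflux inhibition above 0.42, the validation set average plus 4 SD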;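 note: Nile Red retained in cells so higher fluorescence means more efflux inhibition; 0 = negative control wells and 1 = enniatin B 25 µM full block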); details: S. cerevisiae pump-expressing triplex, Nile Red efflux flow cytometry; at 10 µM; stronger effect = higher value; the pumps come from Candida albicans
[21] = target: ATP-binding cassette sub-family B member 6 (Homo sapiens) (UniProt Q9NP58); experiment: blockers of ABCB6-driven porphyrin uptake – K562-ABCB6 cells, flow cytometry, validation set, pilot screen (AID 588550;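 active = inhibition above the screen-wide mean plus 3 SD, about 51%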;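 note: 0% = DMSO wells and 100% = benzethonium chloride 70 µM positive control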); details: K562-ABCB6 porphyrin accumulation, 1 h, at 10 µM, stronger effect = higher value
[22] = AML differentiation inducers, ER-HoxA9 marrow cells – cell-based, GFP/MAC1 double positive, flow cytometry, validation set, primary screen (AID 588685;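 active = differentiation response of at least 50%, scaled between solvent and reference control, from cells with both markers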;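 note: compound exposure lasts four days before antibody staining and flow analysis; 0% = DMSO wells and 100% = 5 µM fulvestrant positive control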); details: stronger effect = higher value, normalized: vehicle 0, fulvestrant 100

Chain of GTPase HRas (Homo sapiens) (P01112 whole entry, looked up): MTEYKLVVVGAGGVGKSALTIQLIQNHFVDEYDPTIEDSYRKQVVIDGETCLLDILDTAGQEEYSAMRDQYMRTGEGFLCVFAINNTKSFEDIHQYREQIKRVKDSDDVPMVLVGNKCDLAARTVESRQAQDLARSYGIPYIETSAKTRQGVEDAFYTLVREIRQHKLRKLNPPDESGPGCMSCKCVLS
Chain of Beta-2 adrenergic receptor (Homo sapiens) (P07550 whole entry, looked up): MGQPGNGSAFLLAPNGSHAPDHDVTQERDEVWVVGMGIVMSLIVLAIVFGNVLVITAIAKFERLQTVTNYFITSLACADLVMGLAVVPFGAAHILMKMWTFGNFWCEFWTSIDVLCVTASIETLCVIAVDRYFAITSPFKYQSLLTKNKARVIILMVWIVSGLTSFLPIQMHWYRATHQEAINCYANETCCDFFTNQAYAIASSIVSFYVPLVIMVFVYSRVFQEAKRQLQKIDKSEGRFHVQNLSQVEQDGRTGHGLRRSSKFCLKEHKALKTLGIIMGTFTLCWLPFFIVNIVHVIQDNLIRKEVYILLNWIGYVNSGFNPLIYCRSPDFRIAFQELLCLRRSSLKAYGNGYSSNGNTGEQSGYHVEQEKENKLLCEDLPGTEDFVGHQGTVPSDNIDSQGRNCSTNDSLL
Chain of Integrin beta-1 (Homo sapiens) + Integrin alpha-4 (Homo sapiens) (P05556 whole entry, looked up): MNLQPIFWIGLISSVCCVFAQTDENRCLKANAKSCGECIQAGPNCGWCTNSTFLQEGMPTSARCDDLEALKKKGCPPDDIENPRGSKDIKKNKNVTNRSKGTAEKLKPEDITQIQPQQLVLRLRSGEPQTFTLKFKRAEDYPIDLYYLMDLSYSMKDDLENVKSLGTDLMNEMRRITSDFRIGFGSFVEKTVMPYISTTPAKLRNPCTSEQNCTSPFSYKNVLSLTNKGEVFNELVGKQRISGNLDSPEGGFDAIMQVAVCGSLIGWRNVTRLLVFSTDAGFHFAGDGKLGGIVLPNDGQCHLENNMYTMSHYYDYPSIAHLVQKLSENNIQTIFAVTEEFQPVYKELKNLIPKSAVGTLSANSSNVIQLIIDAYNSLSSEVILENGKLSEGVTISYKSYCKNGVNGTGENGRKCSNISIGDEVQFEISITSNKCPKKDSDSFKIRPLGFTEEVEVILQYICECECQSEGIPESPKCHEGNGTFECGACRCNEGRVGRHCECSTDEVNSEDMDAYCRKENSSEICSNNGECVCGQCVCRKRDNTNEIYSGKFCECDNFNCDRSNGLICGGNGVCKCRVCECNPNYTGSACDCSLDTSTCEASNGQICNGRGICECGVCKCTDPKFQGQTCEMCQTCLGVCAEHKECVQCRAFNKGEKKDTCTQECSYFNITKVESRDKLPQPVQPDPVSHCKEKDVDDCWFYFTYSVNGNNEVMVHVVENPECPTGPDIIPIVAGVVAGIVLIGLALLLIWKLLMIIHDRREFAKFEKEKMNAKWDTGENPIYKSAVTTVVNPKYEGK
Chain of Integrin beta-1 (Homo sapiens) + Integrin alpha-4 (Homo sapiens) (P13612 whole entry, looked up): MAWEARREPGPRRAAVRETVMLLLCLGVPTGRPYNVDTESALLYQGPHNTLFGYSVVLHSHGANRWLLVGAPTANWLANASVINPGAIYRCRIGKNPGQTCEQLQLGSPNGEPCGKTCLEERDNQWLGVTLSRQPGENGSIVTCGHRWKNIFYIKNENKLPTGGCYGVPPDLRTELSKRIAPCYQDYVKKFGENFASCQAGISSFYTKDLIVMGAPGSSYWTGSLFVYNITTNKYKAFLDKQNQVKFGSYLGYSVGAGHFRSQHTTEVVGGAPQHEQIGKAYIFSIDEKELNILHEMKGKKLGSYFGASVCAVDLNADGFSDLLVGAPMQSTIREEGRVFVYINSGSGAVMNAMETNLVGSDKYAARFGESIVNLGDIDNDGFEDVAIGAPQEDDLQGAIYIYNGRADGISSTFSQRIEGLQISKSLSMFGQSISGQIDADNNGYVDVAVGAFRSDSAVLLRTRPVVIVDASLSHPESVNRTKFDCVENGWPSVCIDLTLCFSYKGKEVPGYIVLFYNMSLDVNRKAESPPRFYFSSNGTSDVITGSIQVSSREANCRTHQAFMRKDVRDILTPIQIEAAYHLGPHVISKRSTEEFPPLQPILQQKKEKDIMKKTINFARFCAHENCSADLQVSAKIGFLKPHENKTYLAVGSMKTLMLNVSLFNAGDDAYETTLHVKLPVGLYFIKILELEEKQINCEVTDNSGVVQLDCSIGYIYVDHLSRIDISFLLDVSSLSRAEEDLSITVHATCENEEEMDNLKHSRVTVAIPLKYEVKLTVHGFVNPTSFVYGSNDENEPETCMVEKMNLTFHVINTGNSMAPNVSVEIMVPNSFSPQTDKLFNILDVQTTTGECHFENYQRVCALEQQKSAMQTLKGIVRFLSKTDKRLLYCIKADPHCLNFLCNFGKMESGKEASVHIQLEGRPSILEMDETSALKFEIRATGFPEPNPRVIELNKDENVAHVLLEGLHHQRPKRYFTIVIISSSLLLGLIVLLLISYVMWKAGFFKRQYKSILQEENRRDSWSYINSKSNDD
Chain of Cell division control protein 42 homolog (Homo sapiens) (P60953 whole entry, looked up): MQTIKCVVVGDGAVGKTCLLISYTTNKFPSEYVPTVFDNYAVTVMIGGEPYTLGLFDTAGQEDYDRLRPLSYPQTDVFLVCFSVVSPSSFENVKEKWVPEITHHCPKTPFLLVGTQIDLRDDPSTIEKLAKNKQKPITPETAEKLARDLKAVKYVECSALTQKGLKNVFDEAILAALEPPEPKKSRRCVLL
Chain of ATP-binding cassette sub-family B member 6 (Homo sapiens) (Q9NP58 whole entry, looked up): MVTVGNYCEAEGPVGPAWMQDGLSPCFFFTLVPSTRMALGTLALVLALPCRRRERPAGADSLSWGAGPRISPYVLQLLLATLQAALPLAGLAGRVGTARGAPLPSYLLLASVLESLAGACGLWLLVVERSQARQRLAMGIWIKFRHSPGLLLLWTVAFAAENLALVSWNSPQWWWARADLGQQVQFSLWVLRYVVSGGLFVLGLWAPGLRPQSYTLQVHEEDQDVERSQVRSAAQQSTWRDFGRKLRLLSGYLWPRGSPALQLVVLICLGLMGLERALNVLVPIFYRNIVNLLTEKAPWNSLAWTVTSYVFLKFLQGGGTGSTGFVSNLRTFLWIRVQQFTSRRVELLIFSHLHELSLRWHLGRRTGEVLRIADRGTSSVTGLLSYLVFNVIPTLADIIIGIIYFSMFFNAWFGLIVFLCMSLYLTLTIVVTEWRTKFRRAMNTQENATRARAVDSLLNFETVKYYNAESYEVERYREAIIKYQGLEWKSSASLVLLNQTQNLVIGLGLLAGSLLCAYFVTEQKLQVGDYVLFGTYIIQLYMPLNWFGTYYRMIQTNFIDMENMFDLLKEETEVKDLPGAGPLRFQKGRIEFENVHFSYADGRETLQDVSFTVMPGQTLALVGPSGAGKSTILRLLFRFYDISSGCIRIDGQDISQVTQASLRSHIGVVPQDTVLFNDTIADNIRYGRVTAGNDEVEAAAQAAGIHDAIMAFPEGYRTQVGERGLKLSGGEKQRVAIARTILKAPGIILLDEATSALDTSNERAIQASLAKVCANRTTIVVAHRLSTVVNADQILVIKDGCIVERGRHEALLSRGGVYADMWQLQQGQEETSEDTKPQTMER
Chain of AP-2 complex subunit beta (Homo sapiens) (P63010 whole entry, looked up, the tested form may be a part, one chain of several): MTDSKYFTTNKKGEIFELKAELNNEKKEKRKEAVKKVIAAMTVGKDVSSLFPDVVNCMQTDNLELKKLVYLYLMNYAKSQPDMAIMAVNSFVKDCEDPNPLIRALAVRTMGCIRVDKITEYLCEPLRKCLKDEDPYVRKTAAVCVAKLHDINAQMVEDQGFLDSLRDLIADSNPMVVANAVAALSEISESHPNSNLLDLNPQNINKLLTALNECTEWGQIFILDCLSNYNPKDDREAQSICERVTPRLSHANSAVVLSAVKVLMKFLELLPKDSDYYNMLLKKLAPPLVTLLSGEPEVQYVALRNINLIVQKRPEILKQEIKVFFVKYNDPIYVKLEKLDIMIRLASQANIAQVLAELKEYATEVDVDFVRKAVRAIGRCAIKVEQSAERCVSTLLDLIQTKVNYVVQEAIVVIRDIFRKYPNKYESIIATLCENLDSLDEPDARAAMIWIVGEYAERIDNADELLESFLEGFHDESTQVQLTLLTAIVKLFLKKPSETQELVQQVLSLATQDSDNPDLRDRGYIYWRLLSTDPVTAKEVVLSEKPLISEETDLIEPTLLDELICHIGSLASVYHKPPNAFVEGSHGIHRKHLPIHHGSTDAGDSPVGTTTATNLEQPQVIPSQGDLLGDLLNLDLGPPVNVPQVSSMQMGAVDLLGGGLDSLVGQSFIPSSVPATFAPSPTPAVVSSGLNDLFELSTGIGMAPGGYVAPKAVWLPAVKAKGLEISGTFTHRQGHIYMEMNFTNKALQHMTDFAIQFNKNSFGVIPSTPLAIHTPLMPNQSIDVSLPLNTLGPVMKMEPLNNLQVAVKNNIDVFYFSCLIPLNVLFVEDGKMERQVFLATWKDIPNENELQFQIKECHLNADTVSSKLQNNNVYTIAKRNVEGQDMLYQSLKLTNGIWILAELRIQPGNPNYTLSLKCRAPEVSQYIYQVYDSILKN

COc1cc2c(cc1OC)-c1cc(NC3CCCCCC3)nc(=O)n1CC2
outcome [1]: inactive
fluorescence, percent of control (lower = inhibition) [2]: 34.3%
GTP binding, percent of control [3]: 69.8%
outcome [4]: inactive
GTP binding signal, raw median fluorescence (lower = inhibition) (MCF (arbitrary fluorescence units)) [5]: 145
outcome [6]: inactive
percent of DMSO control GFP [7]: 100% (inactive)
GFP response vs DMSO [8]: 100% (inactive)
percent response of DMSO control [9]: 109% (inactive)
GFP response vs DMSO [10]: 94.7% (inactive)
GFP response, % of DMSO [11]: 95.9% (inactive)
double positive events [12]: 62.4%
vesicle binding response [12]: 601% (inactive)
inhibition [13]: -22.2% (inactive)
superoxide response (% of plate) [14]: 98.3% (inactive)
aptamer binding inhibition [15]: 0% (inactive)
response [16]: -1.14% (inactive)
inhibition [17]: 17% (inactive)
response [18]: -1.05% (inactive)
binding (% of control) [19]: 107% (inactive)
efflux inhibition (fraction of control) [20]: 0.21 (inactive)
inhibition [21]: -6% (inactive)
differentiation response [22]: 7.09% (inactive)
